High-throughput results: PubChem BioAssay, The Scripps Research Institute Molecular Screening Center
CHO-K1 Ca antag: nonselective inhibitor or artifact in parental CHO-K1 cells; ATP-induced calcium, Fluo-8 fluorescence; inhibition, % at 3 µM; 360,000 tested, 0.6% active;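 active means inhibition above a per-plate cutoff, the plate's mean sample inhibition plus 3 SD, cut at about 24% in these data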;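 further: 0% = DMSO plus EC80 ATP and 100% = DMSO alone without ATP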
M1 PAM: human CHRM1 positive allosteric modulation; P11229; CHO-K1 hM1, Fluo-8 calcium fluorescence, ACh EC20; 0% = ACh EC20, 100% = maximal ACh; activation, % at 3 µM; 360,000 tested, 0.088% active; AID 588819; in the data active means activation above about 19%, passing the limit was not always enough
Target sequence (P11229 whole entry, looked up): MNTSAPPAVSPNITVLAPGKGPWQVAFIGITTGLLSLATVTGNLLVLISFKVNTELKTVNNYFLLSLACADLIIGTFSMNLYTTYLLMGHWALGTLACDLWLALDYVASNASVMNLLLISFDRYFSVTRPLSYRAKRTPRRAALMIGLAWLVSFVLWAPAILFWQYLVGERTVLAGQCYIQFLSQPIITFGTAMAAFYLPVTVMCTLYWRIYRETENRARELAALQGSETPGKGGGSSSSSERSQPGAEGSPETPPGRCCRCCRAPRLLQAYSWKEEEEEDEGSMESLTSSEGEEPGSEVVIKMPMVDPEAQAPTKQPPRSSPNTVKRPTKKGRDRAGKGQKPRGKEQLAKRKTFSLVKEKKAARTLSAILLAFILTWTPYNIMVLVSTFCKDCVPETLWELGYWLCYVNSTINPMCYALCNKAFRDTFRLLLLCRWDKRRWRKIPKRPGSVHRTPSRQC
CHRM1 antagonist: human CHRM1 antagonism; P11229; CHO-K1 hM1, Fluo-8 calcium fluorescence, ACh EC80 antagonist; inhibition, % at 3 µM; 360,000 tested, 1.3% active;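 active means percent inhibition above its own plate's cutoff, namely the mean of that plate's compound wells plus 3 SD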;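 further: peak over basal fluorescence ratio during 140 s after agonist addition; 0% = ACh EC80 plus DMSO and 100% = DMSO alone without agonist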
M1 PAM parental: nonselective activator or artifact in parental CHO-K1 calcium assay | ATP EC20, Fluo-8 calcium fluorescence; 0% at ATP EC20, 100% at ATP max | activation, % at 3 µM | 360,000 tested, 0.02% active | AID 602247;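 active means activation above the run cutoff, the mean activation of all test compounds plus 3 SD, cut at about 40% in these data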;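 further: peak over basal fluorescence ratio in a 140 s read after ATP addition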
CHO-K1 Ca ag: nonselective activator or artifact in parental CHO-K1 cells | Fluo-8 calcium fluorescence; scaled to maximal ATP response, vehicle zero | activation, % at 3 µM | 360,000 tested, 0.48% active | AID 602248; in the data active means activation above about 15%;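 further: untransfected CHO-K1 host cells lacking M1 receptor as counterscreen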
M1 ag: activates human CHRM1 receptor. P11229. CHO-K1 hM1, Fluo-8 calcium fluorescence, agonist mode; 0% DMSO, 100% acetylcholine EC100. activation, % at 3 µM. 360,000 tested, 0.33% active. AID 588814;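 active means activation above the run's mean compound activation plus 3 SD, cut at about 16% in these data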;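 further: peak over basal fluorescence ratio within a 140 s kinetic read after compound addition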
An asterisk follows results filed as active. Only some compounds are listed: those with a hit (about 2.4% of all), similar ones and a draw of the others.

SMILES	CHO-K1 Ca antag	M1 PAM	CHRM1 antagonist	M1 PAM parental	CHO-K1 Ca ag	M1 ag
CS(=O)(=O)c1ccc(C2=C(CNC(=O)c3nccs3)[C@H]3CC[C@@H](C2)N3CCOc2ccccc2)cc1	5	-26	56*	6	0	-11
Fc1ccccc1CNC1CN2CCC1CC2 (stereo not given)	-7	-20	45*	7	0	-8
CN1C2CCC1CC(OC(=O)c1ccc(Cl)cc1)C2 (stereo not given)	0	-22	77*	18	7	-5
COc1cccc(C(=O)C2CCCN(Cc3cccc4c3OCO4)C2)c1 (stereo not given)	7	-29	65*	5	3	-10
COc1ccccc1OCC#CCN1CCOCC1	-20	-2	1	6	3	-3
CN(CC1COc2ccccc2O1)c1nc(-c2cccnc2)nc2ccccc12 (stereo not given)	-4	-13	30*	-4	3	0
O=c1[nH]c2ccccc2n1C1CCN(C(c2cccs2)c2nnnn2-c2ccc3c(c2)OCCO3)CC1 (stereo not given)	-28	7	-24	42*	7	3
CCOC(=O)c1cncn1[C@@H](C)c1ccccc1	1	13	-36	2	0	2
CCn1ccnc1CN1CCCC(C(=O)c2cc(C)c(OC)c(C)c2)C1 (stereo not given)	-2	-20	38*	-4	2	-6
O=C(O)C(O)(c1ccccc1)C1CCCC1 (stereo not given)	-1	4	-1	9	0	-1
O=C1NC(=O)C(C2CCCCCC2)C(=O)N1	-12	26*	-30	-16	0	3
Cc1ccccc1N1C(=O)NC(=O)/C(=C/c2ccc(N3CCOCC3)o2)C1=O	7	13	-16	-20	3	3
C[C@]12CCC3C(CC[C@H]4C[C@H](O)CC[C@]34C)C1CC(=O)[C@@H]2O (stereo not given in full)	-6	-7	-5	-7	4	2
COP(=O)(OC)C1(O)C(=O)Nc2ccc(Br)cc21 (stereo not given)	-6	5	-9	7	0	-7
Cc1[nH]c2ccccc2c1CCCNC1CCCCC1	20	-2	-1	-14	0	-5
CCn1ccnc1CN1CCCC(C(=O)c2ccc(SC)cc2)C1 (stereo not given)	15	-26	77*	-9	2	-9
CCC(=NCc1ccco1)c1c(O)n(-c2ccccc2)c(=O)[nH]c1=O	29*	6	-1	7	-1	-2
Cc1ccc(-n2c(=S)[nH]c3ccccc3c2=O)cc1C	-2	1	-6	14	0	-3
CCC(=O)N1N=C(c2c(O)n(CCc3ccccc3)c(=O)[nH]c2=O)CC1c1ccc(OC)c(OC)c1 (stereo not given)	-8	10	-9	17	0	-3
C[N+]1(C)C2CCC1CC(OC(=O)c1ccccc1)C2 (stereo not given)	8	-9	12	-15	0	-8
C[N+](C)(C)CCOC(=O)CBr	-9	7	-34	18	1	20*
Cc1ccc(C(C)C)c(OCC#CCN2CCCC2)c1	-13	-22	90*	22	3	-6
Cc1ccc(C(C)C)c(OCC(=O)N2CCN(Cc3nc4cc([N+](=O)[O-])ccc4n3C)CC2)c1	5	11	-4	-5	0	-9
CC1CCC(NCCc2ccc3c(c2)OCO3)CC1 (stereo not given)	-25	-30	34*	11	2	-10
CC(C)CN1Cc2cc(-c3cccc(F)c3)ccc2-n2nncc2C1	10	5	3	8	0	4
SMILES	CHO-K1 Ca antag	M1 PAM	CHRM1 antagonist	M1 PAM parental	CHO-K1 Ca ag	M1 ag
C=CCC1C(=O)NC(=S)NC1=O	-3	3	-2	18	0	-5
O=C1NC(=S)NC(=O)C1=Cc1cccc2cc3ccccc3cc12	-6	12	-14	1	-1	-5
C=CCN1CC[C@]23c4c5ccc(O)c4O[C@H]2/C(=N/NC(=O)c2ccccc2)CC[C@@]3(O)[C@H]1C5	-3	-3	-14	12	0	1
CCN(CC)C(=O)c1ccc(NC(=O)c2cccc(S(=O)(=O)N3CCN(Cc4ccccc4)CC3)c2)cc1	29*	-10	20	-19	9	0
COc1ccc(CNCCc2c(C)[nH]c3ccc(OC(F)(F)F)cc23)c(OC)c1	33*	-8	27	-7	37*	0
Cc1ccc(N=C(/N=C(\N)N[N+](=O)[O-])Nc2ccc(C)cc2)cc1	-8	8	-3	16	0	-1
CN1CCC(N(C)c2nc(-c3ccc([N+](=O)[O-])cc3)nc3ccccc23)CC1	-11	-4	-3	19	2	-2
O=C1NC(=O)N(c2ccc3c(c2)OCO3)C(=O)/C1=C\c1ccc(N2CCCCC2)o1	25*	-9	5	-9	3	0
O=[N+]([O-])c1ccc(N2CCCNCC2)c2ncccc12	-7	-24	82*	13	1	-7
CN1CCc2c(C#N)c(Cl)nc(Cl)c2C1	32*	11	3	-17	0	-1
Fc1ccc(C(OCCN2CCN(CCCc3ccccc3)CC2)c2ccc(F)cc2)cc1	4	-20	26	11	1	-7
COC1CCC(OC2CC(C3(C)CCC4(CC(O)C(C)C(C(C)/C=C(\C)C(=O)C(C)CC(C)C(=O)O)O4)O3)OC3(OC(C4OC(O)(CO)C(C)CC4C)CC3C)C2C)OC1C (stereo not given)	-15	2	-7	5	1	2
Cc1nc2ccc(Br)cc2c(=O)n1-c1ccc([N+](=O)[O-])c(C(F)(F)F)c1	19	-13	36*	-11	13	5
O=c1[nH]c(O)c(C=Nc2ccc(Cl)c(C(F)(F)F)c2)c(=O)[nH]1	-7	-26	41*	6	1	-11
COC(=O)C1=C(c2cc3ccccc3o2)C[C@@H]2CC[C@H]1N2C	-5	-30	35*	5	0	-14
Cc1cccc(C(O)(C(=O)O)c2ccccc2)c1 (stereo not given)	-4	-6	17	-15	0	-4
CCCCn1nnnc1C(c1cccc2ccccc12)N1CCC2(CC1)C(=O)NCN2c1ccccc1 (stereo not given)	30*	9	-3	-8	0	2
CC(=O)c1cn(CCCOc2ccccc2)c2ccccc12	0	-9	6	5	8	-4
C[C@]12C=CC(=O)C=C1CC[C@@H]1C2CC[C@]2(C)OC(=O)CCC12 (stereo not given in full)	-3	1	3	-8	5	-3
